# Screens from PubChem.
# GDH-TPI inh – counter-screen for M. tuberculosis FBA inhibitors: GDH-TPI coupled enzymes; 360,000 compounds, 1.2% hits; inhibition, % at 4.8 µM; GDH-TPI coupled enzyme counterscreen, NADH absorbance; AID 588335;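 also: 0% = DMSO wells and 100% = wells lacking the enzyme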
# CCHF vOTU inh – CCHFV vOTU protease inhibition; inhibition, % at 11.5 µM; 370,000 compounds, 0.55% hits; Pep-AMC fluorescence; also: 0% = vehicle wells with enzyme and 100% = no enzyme wells
# Mtb FBA inh – inhibitors of M. tuberculosis fructose-bisphosphate aldolase. 360,000 compounds, 2.3% hits. P9WQA3. AID 588726. purified M. tuberculosis FBA, fluorescence read-out. inhibition, % at 1 µM; in the data active = inhibition above about 27%;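 also: 0% = vehicle and 100% = reference inhibitor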
# Target sequence (P9WQA3 whole entry, looked up): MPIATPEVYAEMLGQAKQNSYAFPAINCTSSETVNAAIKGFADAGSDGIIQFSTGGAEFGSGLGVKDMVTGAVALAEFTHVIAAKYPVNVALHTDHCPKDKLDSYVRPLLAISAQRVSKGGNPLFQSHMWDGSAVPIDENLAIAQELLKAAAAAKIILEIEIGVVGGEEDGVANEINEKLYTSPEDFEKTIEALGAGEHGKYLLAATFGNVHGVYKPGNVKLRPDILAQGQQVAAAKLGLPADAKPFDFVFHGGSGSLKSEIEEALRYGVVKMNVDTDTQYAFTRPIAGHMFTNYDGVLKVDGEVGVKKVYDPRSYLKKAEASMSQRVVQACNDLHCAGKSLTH
# Mtb betalactam – beta-lactam sensitization of Mtb H37Rv; 330,000 compounds, 0.27% hits; M. tuberculosis H37Rv growth with meropenem, percent inhibition; inhibition, % at 25 µM; call rule not given here;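 also: growth measured after seven days incubation then overnight dye step; 0% = bacteria only wells and 100% = bacteria with antibiotic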
# RecA splice inh – blocks M. tuberculosis RecA intein splicing. cell-free RecA intein splicing, fluorescence. 290,000 compounds, 0.75% hits. P9WHJ3. inhibition, % (concentration not given with the values). AID 2221; in the data active = inhibition above about 30%;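 also: 0% = vehicle wells and 100% = reference inhibitor control wells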
# GFP chromo cs – counter-screen: blocks GFP chromophore formation; shares compounds with RecA splice inh; cell-free GFP chromophore formation, fluorescence; EC50, µM; 2,100 compounds, 83% hits; call rule not given here
# The depositor's hits bear a star; ? = inconclusive; . = no result given. An excerpt weighted towards active compounds, which were near 4.2% of everything screened. Rule as the data show it, unless noted: active = inhibition above about 30%; inactive = the rest.
SMILES,GDH-TPI inh,CCHF vOTU inh,Mtb FBA inh,Mtb betalactam,RecA splice inh,GFP chromo cs
O=C(CCl)N1N=C(c2ccco2)CC1c1cccs1 (stereo not given),7,.,3,99,67*,25*
O=C1C(Cl)=C(N2CCOCC2)C(=O)N1c1cccc(C(F)(F)F)c1,12,-2,-2,18,90*,2.6*
CCOc1ccccc1/C=C/c1onc(C)c1S(=O)(=O)N1CCC(C(=O)NC(C)(C)C)CC1,17,19,3,0,0,.
Cc1[nH]n(-c2ccccc2)c(=O)c1C(C[N+](=O)[O-])c1ccc(Br)cc1 (stereo not given),9,15,-1,100,77*,17*
CN(C)CCCn1c(=S)[nH]c2ccccc2c1=O,4,4,2,19,-3,.
CCCc1nnc(NC(=O)c2nc(S(=O)(=O)Cc3ccc(C)cc3)ncc2Cl)s1,4,11,-1,-1,85*,>38
N#CC1=C(N)C(C#N)(C#N)C(c2cccnc2)C2CN(C(=O)OCc3ccccc3)CC=C12 (stereo not given),11,5,4,-10,45*,4.4*
COC(=O)C(O)(c1c(C)[nH]n(-c2ccccc2)c1=O)C(F)(F)F (stereo not given),12,24,8,5,92*,7.5*
O=C(N/N=C/c1cccnc1)c1ccccc1NS(=O)(=O)c1cccs1,8,3,8,5,-2,.
Cc1sc(NC(=O)CCl)c(C(=O)c2ccccc2)c1C,9,15,2,97,63*,32*
Cc1cc(O)c(C(C)C)cc1N=Cc1ccccc1O,-1,13,5,0,51*,15*
O=C(CN1CCc2onc(-c3ccc(-n4cc(-c5ccccc5)nn4)cc3)c2C1=O)N1CCOCC1,.,-6,.,.,.,.
COc1cc(C(c2c(C)[nH][nH]c2=O)c2c(C)[nH][nH]c2=O)ccc1OS(=O)(=O)c1ccccc1,8,-12,2,-10,95*,0.44*
C=CCn1c(N)c(C(=O)Nc2cccc(C)c2)c2nc3ccccc3nc21,22,4,8,15,34*,24*
Cc1[nH][nH]c(=O)c1C(c1ccc(-c2ccccc2C(=O)O)o1)c1c(C)[nH][nH]c1=O,5,24,-8,-3,96*,0.49*
O=C(CCn1nnc2ccccc21)N1CCN(c2ccc(F)cc2)CC1,.,-6,.,.,.,.
CCOc1ccc(-n2c(SCc3ccc(C#N)cc3)nnc2-c2ccco2)cc1,.,13,.,.,.,.
COc1cc(NC(=O)Cc2ccccc2)c(C(=O)O)cc1OC,0,1,-1,7,-5,.
COC(=O)C1=C(C)NC(C)=C(C(=O)OC)C1c1ccc(NC(C)=O)cc1,-7,-11,-2,-1,2,.
O=c1cc(-c2c(F)c(F)c(F)c(F)c2F)oc2c(F)c(F)c(F)c(F)c12,.,.,.,100,86*,13*
CCCCCCC[n+]1ccc(-c2cc[n+](CCCCCCC)cc2)cc1,5,-24,2,99,5,.
Cc1cccc(CS(=O)(=O)c2ncc(Cl)c(C(=O)NCc3ccc4c(c3)OCO4)n2)c1,11,11,1,4,51*,11*
CSc1ccccc1NC(=O)c1cc2c(=O)n3ccccc3nc2s1,9,-4,2,6,-2,.
CC(=O)Nc1cccc(NC(=O)CSc2ncc(C(=O)Nc3ccccc3)c(=O)n2C)c1,9,8,-4,90,47*,40*
COc1ccc(S[C@]2(C(=O)N3CCN(c4ncccn4)CC3)CC(=O)N(C(=O)/C=C/c3ccccc3)[C@@H]2c2ccc(OC)cc2)cc1,.,14,.,.,.,.
SMILES,GDH-TPI inh,CCHF vOTU inh,Mtb FBA inh,Mtb betalactam,RecA splice inh,GFP chromo cs
COc1ccccc1CCn1cnc(-c2cccc(Cl)c2)c1CC(C)C,.,16,.,.,.,.
CN1CCN(Cc2nc3ccccc3c(=O)n2CC#N)CC1,4,2,1,1,-1,.
Cc1oc2c(c(C)cc3oc(=O)c(CC(=O)NCCCO)c(C)c32)c1C,8,-23,20,-1,-4,.
CCCCCCCN(C(=O)CCl)c1ccccc1C,4,-6,-1,.,56*,18*
CCOC(=O)CC1=NN(c2ccccc2)C(=O)/C1=C\c1ccc(OC)cc1OC,7,-1,-1,2,47*,0.41*
COc1cc2[nH]c(C(=O)NCCc3ccccc3)cc2c(OC)c1OC,3,-12,20,-2,1,.
CCCn1c(=O)[nH]c(=O)c2c1nc(-c1ccc(OC(F)F)c(OC)c1)n2CCOC,8,1,21,-17,53*,>38
CN1C(=O)c2cc(NC(=O)Nc3ccccc3)ccc2OC[C@H]2O[C@@H](CC(=O)NCc3ccc(-c4ccccc4)cc3)CC[C@@H]21,.,-3,.,.,.,.
CC(C)[C@H](NC(=O)Nc1ccc(Oc2ccccc2)cc1)C(=O)O,5,1,-1,-7,62*,>38
CCc1c(C)c(C#N)c2nc3ccccc3n2c1NC,4,5,3,6,2,.
COc1cc2c(c(O)c1OC)C1Cc3ccc(OC)c(OC)c3CN1CC2 (stereo not given),1,-1,-2,.,.,.
O=[N+]([O-])c1cccc(NN=Nc2ccccc2)c1,16,24,-1,58,11,.
CCOC(=O)CNc1c(-c2ccc(O)cc2)nc2ccc(Cl)cn12,16,10,5,2,-7,.
CCc1nc(SCC(=O)N2CCN(c3ccccc3)CC2)c2oc3ccccc3c2n1,12,4,-2,3,32*,>38
CC(C)Cc1nc(N2CCN(C(=O)c3ccco3)CC2)c(C#N)c2c1CCCC2,5,-6,9,61,24,.
Nc1cc(N)cc(-c2nc3ccccc3o2)c1,-5,0,2,2,.,.
N=c1c2c(-c3ccccc3)c(-c3ccccc3)n(Cc3ccco3)c2ncn1Cc1ccccc1,6,2,2,100,59*,5.2*
O=C(CCCCCN1C(=O)C2C3C=CC(C3)C2C1=O)N1CCN(c2ncccn2)CC1 (stereo not given),.,-7,.,.,.,.
CC(=O)Nc1ccc(NC(=O)c2nc(S(=O)(=O)Cc3cccc(C)c3)ncc2Cl)cc1,11,9,-1,2,31*,20*
CCOC(=O)CS(=O)(=O)c1nc(-c2ccc(F)cc2)cc(C(F)(F)F)n1,2,.,8,96,74*,6*
CCCC[C@H]1C2CC(OC(=O)Nc3cccc(C#N)c3)C(C2)[C@H]2CCCCN21 (stereo not given in full),.,-4,.,.,.,.
O=[N+]([O-])c1ccc(Oc2ccc(F)cc2)c2ccncc12,7,0,1,-1,67*,32*
CC(=O)N1CCC2(CC1)C(C#N)=C(N)Oc1n[nH]c(C)c12,11,1,3,?,79*,15*
CCc1ccc(S(=O)(=O)/N=C2\C=C(Nc3ccc(O)cc3)C(=O)c3ccccc32)cc1,5,.,-5,24,97*,0.5*
